± gives the standard deviation of the averaged measurements. In all, about 25,000 sequences were measured (“ln(normalized median fluorescence intensity)”: median about 7.9, highest 2% from about 11 on). This is one part of a sample in which the highest values are shown more often than they occur.
Tested on: PfAP2-I AP2 domain 3 (GST-tagged)
Test: gcPBM binding intensity (ln(normalized median fluorescence intensity)); higher = stronger DNA binding
Outline: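 GST-tagged P. falciparum DNA-binding domains produced in E. coli were incubated for 1 h on an Agilent 4 × 180k array of primer-extended double-stranded 36-bp intergenic genomic probes with negative controls. Binding intensity is the highest Masliner-normalised natural-log median intensity across replicate spots of either probe orientation, with bound protein detected by Alexa488 anti-GST antibody at 488 nm.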

| Sequence | gcPBM binding intensity (ln) |
| --- | --- |
| TTTCATTTAGCTTTTACACACTATATATCATTGATT [CACACA_site6158] | 7.89 ± 0.68 |
| GTAATTAAAATATATACACACAAAGGCTATTAAATA [CACACA_site1011] | 7.68 ± 0.52 |
| CAAGCACAGAAACACACACACACACCGACACAGACA [CACACA_site4359] | 8.11 ± 0.24 |
| TATAAATATTTATGTACACACATATACATGTTGAAT [CACACA_site5684] | 7.95 ± 0.43 |
| ACTTATTTCGATATGTGTACTTAATATATATATTTA [XGTACX_site6616] | 7.89 ± 0.39 |
| AATAATATTTATTTTTGTACATATGTGCATTATAAA [XGTACX_site3682] | 11 ± 0.98 |
| CGGACATACTAACGGACACACGTAAGAAAAAAAAAG [CACACA_site4504] | 7.79 ± 0.58 |
| CTTAAATTAATTTGGGTGCATATATTTGTACACATT [GTGCAC_site9948] | 10.8 ± 0.53 |
| TATAAGTTGATATATACACACATATATAAATATGTA [CACACA_site7526] | 7.4 ± 0.4 |
| TATTTTTTTTTATTTTTTTTTATTTTGTTTTTTTAT [TGCATGCA_negctrl_site315] | 7.32 ± 0.52 |
| TGCAGTCTGGAGAAAAGTACATAGTATCTGGTAGCT [XGTACX_site2547] | 7.87 ± 0.66 |
| TTCATTCAAATTAACGTGCACATTATTAGTAAAAAC | 11.05 ± 0.035 |
| TTTTAAATACTTTATTGTACATTATATATATATATA [XGTACX_site7021] | 8.88 ± 0.042 |
| TCCTTTTTACTACTAGTGCATTATTTACAAGGTCCG [GTGCAC_site9441] | 11.4 ± 0.68 |
| AAATCACATAAAACATAATCAAATGAAATATAATCA [CACACA_negctrl_site123] | 7.38 ± 0.6 |
| TATGGGTTTATATAGGTGCAATATATGTATATATAA | 11.2 ± 0.59 |
| ACAATGTCATTTGCTAGTACGCATATTGGTTGTAAA [XGTACX_site8924] | 7.76 ± 0.24 |
| ATAAAAAGAAATCCAATACACACCTTCAAAATGGGT [CACACA_site1622] | 7.71 ± 0.72 |
| CCATTATACACAATATGTACATATATATAATCATTT [XGTACX_site7942] | 8.04 ± 0.43 |
| GTTATAACTCAAATATGTACATATTATAAAACATAT [XGTACX_site6693] | 7.92 ± 0.47 |
| GAGAGGTATCAAAAATGTACACATATATATATGTAT [XGTACX_site5611] | 7.79 ± 0.47 |
| GAGATTTATTTATGTGCACACTAGAACAATTGGATC [CACACA_site2090] | 9.99 ± 0.42 |
| CATATTCCCCCCCACACACACACACCCATACATACC [CACACA_site2303] | 11.2 ± 0.44 |

| Sequence | gcPBM binding intensity (ln) |
| --- | --- |
| TATTAATTTAAATGGGTGCAAAACCTATATAAATAT | 10.6 ± 0.55 |
| AGGGAAAAAAAAAAAGTGCATTTGTATTAAATGAAT | 9.9 ± 0.028 |
| ATATATATATATTTCGTGCACTGATAATATTATTTT | 11.2 ± 0.35 |
| TTATTCATATTATCATGTACTTATATATATTGTCAT [XGTACX_site2231] | 7.72 ± 0.55 |
| TGTATGTTATATACAACACACAAAAAAAAACAAGTT [CACACA_site301] | 7.62 ± 0.7 |
| ACAAAACGAACATACGCATGTGTGTACATTAATATA [TGCATGCA_site922] | 8.14 ± 0.099 |
| ATATAATATAACAATACGCACACGTATACAAAAAAA [CACACA_site3151] | 8.36 ± 0.41 |
| AAATTTGGCAAACACACACACACACCCACAGAGACA [CACACA_site4490] | 8.305 ± 0.021 |
| GATAATCAGAATGGGGTGCAAAGAAAAAAAAAAAAA | 10.7 ± 0.46 |
| TAATATATAACGTGCACACACACATCTACGTATGAA [CACACA_site5080] | 10.82 ± 0.099 |
| CTTGAAAAAATAAAAACACACAATGTGTTTTTGAAT [CACACA_site3283] | 7.42 ± 0.68 |
| AACGGGTAATGCACAAAAAAAAAAAAATAAAATAAA [TGCATGCA_negctrl_site474] | 11.4 ± 1 |
| TGTGTTCATATATGCACACGCATATATATTATTGTT [CACACA_site3822] | 9.1 ± 0.25 |
| TATATATATATATATGTGCACATATTTATATGTTTT | 9.85 ± 0.22 |
| AACATTTCCTTTCTGTGTACATATAAACCCATCTAT [XGTACX_site2071] | 8.13 ± 0.64 |
| ATATGTACGCAAGGTGCACACTGGTGCATTAAAAAA [CACACA_site1801] | 12.1 ± 0.21 |
| AATATAAGGATATATACACACATAAATACATACATA [CACACA_site7859] | 7.67 ± 0.59 |
| CGAATAAATATATGTAGTACATGTTGTAGATAATTT [XGTACX_site1218] | 8.01 ± 0.48 |
| ATTTATATAAAGAATGTACACACAGAAATGCACCCA [CACACA_site8715] | 11 ± 0.83 |
| TAAATATTTTTAGATGCATGCAATAATTACCCAAAG [TGCATGCA_site636] | 8.15 ± 0.78 |
| TTATAAAAAAAAAAAAAAAAAAAAACCAATATAATA [CACACA_negctrl_site968] | 7.3 ± 0.48 |
| ATACAATTTATTTTAACACACGAATGAATTGATTAT [CACACA_site4160] | 7.76 ± 0.63 |
| ATCCTTTATAAATAAGTGCATATAAAAAATAATATT [GTGCAC_site9759] | 10.1 ± 0.3 |

| Sequence | gcPBM binding intensity (ln) |
| --- | --- |
| AAGTTATATTTGTGTACACATAATTTTATACTAATA [CACACA_site5553] | 8.82 ± 0.33 |
| TATGTTTACATATACGTGCACATGAATGTATACATT [GTGCAC_site9894] | 10.7 ± 0.29 |
| TATGTTGTTTATTTAGTGCATATTTAAATATTATAA [GTGCAC_site9601] | 10.16 ± 0.078 |
| AACCTTACACAAGGGGTGCAATATTATTTCGATAAA [GTGCAC_site9600] | 11.5 ± 0.66 |
| GAATATGTAAAGAAAGGTACACATGAAAATATGTGT [XGTACX_site446] | 7.71 ± 0.66 |
| TTTCTTTATTAAAATATTTTACATATATAATATACG [TGCATGCA_negctrl_site564] | 7.92 ± 0.55 |
| ATAAAAATGGATGAATATAAAAAAAAAAAAATATAT [CACACA_negctrl_site182] | 7.74 ± 0.59 |
| GTTTATATGTTCATAGTGCATATATGTTGATTTATT | 10.2 ± 0.33 |
| TAGATATATAAATACACACACATACACAAAAAAAAA [CACACA_site7652] | 8.21 ± 0.45 |
| TTTAATCATATGTTATATAATAAGCCCCCCCCCCAA [CACACA_negctrl_site486] | 11.1 ± 0.63 |
| AAAAATAAAGGGTGTGCACACAAAAATATATATATA [CACACA_site1727] | 9.8 ± 0.14 |
| TACAGATACAGATACACACACACACCGAAATAAATA [CACACA_site4865] | 7.84 ± 0.37 |
| AAAAAAATAAGGTGCACACAAAAAAAAAAAAAAAAA [CACACA_site812] | 10.9 ± 0.71 |
| ACATATTTCCAATAATGTACATACAAAATAAGAATG [XGTACX_site2659] | 7.82 ± 0.58 |
| TATAAGTAGATAAGGGTGCACAATATAAATATATAG | 11.55 ± 0.021 |
| AAGAAATTTATTTATTGTACAATATATAATTTGTTT [XGTACX_site2478] | 7.59 ± 0.38 |
| ATATATCATATTATAGTGCATTTATAATAATATTAT | 10.8 ± 0.13 |
| TATATTAATAAAGGTACTACACGGAAATGGAAATAT [XGTACX_site7760] | 8.58 ± 0.67 |
| TAAAAAATGATAGAAGTGCATAAAATAATATATATA [GTGCAC_site9904] | 10.4 ± 0.13 |
| ATTTCCCCAACGTGGGTGCATATATTTATGTGTGAA [GTGCAC_site9439] | 10.9 ± 0.82 |
| AATACACATAATACATGTACTCACATTGTTATAACA [XGTACX_site4129] | 8.04 ± 0.53 |
| TTTTTTTTTTTTTTTGCACACTTAAATTTGGTGGCT [CACACA_site5319] | 9.54 ± 0.16 |
| CATATATATTTTATATGTACATATATATTTTATATA [XGTACX_site8665] | 7.59 ± 0.15 |

| Sequence | gcPBM binding intensity (ln) |
| --- | --- |
| TTTTTTATTATATAATTGTATATAAAATTATAATTT [GTGCAC_negctrl_site733] | 7.67 ± 0.47 |
| AATTTAAAGTTTTTTTTTTTTTTTTTTTTTTTTTTG [CACACA_negctrl_site1082] | 7.39 ± 0.31 |
| TTCTTTGTAGTATATTAACACACAACTGTTTATAAT [CACACA_site9305] | 8.02 ± 0.59 |
| GATAAAATCACTGGTGCATGTAGATATATAATATTA [TGCATGCA_site589] | 9.12 ± 0.085 |
| TATATATATTCTTTAAAACACACGTAAAGAAGAATT [CACACA_site2718] | 7.94 ± 0.62 |
| TATGTGAATAAATAAGCACACATAAACACATATATA [CACACA_site9359] | 8.06 ± 0.42 |
| TCAAAAATTTATATAGTGCAATATATATATAATGTA | 10.6 ± 0.72 |
| AACCAATTATATTTACGTACGTACGGTTTTTTATAT [XGTACX_site1291] | 7.94 ± 0.48 |
| TGAAAAAAAAAATGCACACGCATACAGATAATATGT [CACACA_site4526] | 8.62 ± 0.51 |
| ATATATTTATAATACACATGCAATGATATAATATAT [TGCATGCA_site20] | 8.43 ± 0.75 |
| TTTATTTGTGCATATACACACTTAAATATGTTTATT [CACACA_site7772] | 9.405 ± 0.035 |
| TTATATTAATTTTGTTGTACTATTTGTGCATTAAAT [XGTACX_site4790] | 11.1 ± 0.78 |
| AATAGCAATTTGGGGTGTACACACACCTTATTTAAA [XGTACX_site2234] | 8.04 ± 0.23 |
| TTTATTTTTAACAGTGCACACATAACTTAATTATAT [CACACA_site8681] | 10.69 ± 0.071 |
| ATTTTTTTCTTAGGAGTGCACTTATATTTATTTTAT | 10.8 ± 0.49 |
| TAAAATAATTTATGCATACACACATATATATATATA [CACACA_site4021] | 9.49 ± 0.26 |
| GAACATTTGAAATATGCACACATGTATAAACCTACA [CACACA_site2654] | 8.7 ± 0.4 |
| AGATAAAATATATATGCACACACATATATATTTCAT [CACACA_site9183] | 9.255 ± 0.007 |
| GATATATAATATAATACACACATTTTATGAATGTAA [CACACA_site24] | 7.66 ± 0.32 |
| TATATATAAATATATACACACATGAAAATAAATAAA [CACACA_site2514] | 7.67 ± 0.45 |
| GTAGGCATTAAAAAATGTACAAAATATTATGAATTG [XGTACX_site1615] | 7.65 ± 0.55 |
| AAAAAAAAAATTTTCGTGCACATAAGAAAATTTAAA [GTGCAC_site9788] | 10.3 ± 0.16 |
| AGTAGCAAATATTAAGTGCATATTATATAATGTGTA [GTGCAC_site9546] | 9.04 ± 0.16 |
